These results are taken from PubChem BioAssay (NCATS).

Test [1] in a line: Primary qHTS for Huh7 cytotoxicity: counterscreen for inhibitors of MERS-S pseudotyped particle cell entry (AID 1479147). As to activity change, negative = cytotoxicity: % is scaled to controls: 0 for no effect and ±100 for the full control effect. As to conditions: cell viability read-out; series mostly up to 57.1 µM.
The nature of test [2]: Primary qHTS for inhibitors of MERS-S pseudo-typed particle cell entry (AID 1479149). Also: nearly all actives have a fitted effect of over 60% in size. Also: potency is read from the fitted curve at half-maximal effect. As to conditions: MERS-S pseudotyped particle entry, luciferase; series mostly up to 57.1 µM.
A short description of test [3]: Primary qHTS for Vero E6 cytotoxicity: counterscreen for inhibitors of SARS-S pseudo-typed particle cell entry (AID 1479150). As to activity change, negative = cytotoxicity: % is scaled to controls: 0 for no effect and ±100 for the full control effect. Particulars: cell viability; series mostly up to 57.1 µM. Background: Quantitative high-throughput screening tests each substance at several concentrations.
Test [4] can be described thus: Confirmatory qHTS for VERO E6 Cytotoxicity Assay: Counterscreen for SARS-CoV-2 CPE Assay (AID 1508605). Also: nearly all actives have a fitted effect of over 60% in size. Also: potency is read from the fitted curve at half-maximal effect. Particulars: cell viability luminescence; series mostly up to 20 µM.
Test [5] can be described thus: Confirmatory qHTS for activators (rescue) of SARS-CoV-2 Cytopathic Effect (CPE) (AID 1508606). Also: potency is read from the fitted curve at half-maximal effect; nearly all actives have a fitted effect of over 70% in size. As to conditions: Vero E6 SARS-CoV-2 CPE rescue, viability luminescence.

Molecules are shown by their SMILES. Records with an inconclusive call do not appear. Unmarked numbers belong to inactive results. The source made the active and inactive calls. Calls follow the shape of the full dose curve.

With `Cc1cc2nc3c(=O)[nH]c(=O)nc-3n(C[C@H](O)[C@H](O)[C@H](O)CO)c2cc1C`, the Potency entry in test [1], in test [2] and in test [3] was “inactive” in each case.

Regarding `NC(CO)(CO)CO`, the Potency entry in test [1], in test [2] and in test [3] was “inactive” in each case.

Consider `Cc1ccc(C(C)C)cc2c(C)ccc1-2`, for which the Potency result in test [1], in test [2] and in test [3] was “inactive” each time.

In the case of `CC(=O)N(CC(O)CO)c1c(I)c(C(=O)NCC(O)CO)c(I)c(C(=O)NCC(O)CO)c1I` (stereo unspecified), the Potency result in test [1], in test [2] and in test [3] was “inactive” throughout.

On to `CC(CCc1ccc(O)cc1)NCCc1ccc(O)c(O)c1` (stereo unspecified), for which the Potency entry in test [1], in test [2] and in test [3] was “inactive” throughout.

Take `C[C@@H]1CN(c2c(F)c(F)c3c(=O)c(C(=O)O)cn(C4CC4)c3c2F)C[C@H](C)N1`: the Potency entry in test [1], in test [2] and in test [3] was “inactive” throughout.

Regarding `O=C(NC(Cc1cc(=O)[nH]c2ccccc12)C(=O)O)c1ccc(Cl)cc1` (stereo unspecified), the Potency result in test [1], in test [2] and in test [3] was “inactive” each time.

Take `CN(C)C(=O)Oc1ccc[n+](C)c1`: the Potency result in test [1], in test [2] and in test [3] was “inactive” in each case.

For `C=C1[C@H](CO)[C@@H](O)C[C@@H]1n1cnc2c(=O)[nH]c(N)nc21`, the Potency entry in test [1], in test [2] and in test [3] was “inactive” throughout.

For the compound `CC(C)[C@H](N)C(=O)OCC(CO)OCn1cnc2c(=O)[nH]c(N)nc21` (stereo partly specified), the Potency result in test [1], in test [2] and in test [3] was “inactive” each time.

Consider `CC(=O)OC(C)OC(=O)C(C)c1ccc(-c2ccccc2)c(F)c1` (stereo unspecified), for which the Potency entry in test [1], in test [2] and in test [3] was “inactive” each time.

In the case of `CCCCCN(CCCOC)C(=O)C(CCC(=O)O)NC(=O)c1ccc(Cl)c(Cl)c1` (stereo unspecified), the Potency entry in test [1], in test [2] and in test [3] was “inactive” in each case.

With `COc1ccc(-c2ccc3cc(C(=O)O)ccc3c2)cc1C12CC3CC(CC(C3)C1)C2`, the Potency entry in test [1] and in test [3] was “inactive” throughout.

As to `N#Cc1ccc2c(c1)N(CCCN1CCC(O)CC1)c1ccccc1S2`, the Potency entry in test [1], in test [3] and in test [4] was “inactive” throughout. Further, in test [5], the Potency was 11.2 µM (active).

Regarding `O=C(O[C@H]1CN2CCC1CC2)N1CCc2ccccc2[C@@H]1c1ccccc1`, the Potency result in test [1] and in test [3] was “inactive” in each case.

With `CN1CCN(C(c2ccccc2)c2ccc(Cl)cc2)CC1` (stereo unspecified), the Potency entry in test [1], in test [3] and in test [4] was “inactive” each time.

`C=CCN1C[C@H](C(=O)N(CCCN(C)C)C(=O)NCC)C[C@@H]2c3cccc4[nH]cc(c34)C[C@H]21`: the Potency entry in test [1] and in test [3] was “inactive” each time.

In the case of `O=c1[nH]c(=O)n([C@H]2C[C@H](O)[C@@H](CO)O2)cc1F`, the Potency entry in test [2] and in test [3] was “inactive” throughout.

For `CNCCC=C1c2ccccc2CCc2ccccc21`, the Potency entry in test [3] and in test [4] was “inactive” throughout.

Turning to `O=C(OCc1ccccc1)c1ccccc1`, the Potency entry in test [1] and in test [3] was “inactive” in each case.

As to `CN1[C@@H]2CC[C@H]1CC(OC(c1ccccc1)c1ccccc1)C2` (stereo partly specified), the Potency result in test [1], in test [3] and in test [4] was “inactive” throughout. Also, in test [2], the Potency is 14.1 µM (active).

For the compound `O=c1[nH]c(=O)n([C@H]2C[C@H](O)[C@@H](CO)O2)cc1Br`, the Potency result in test [1] and in test [3] was “inactive” throughout.

Turning to `CCN(CC)CC#CCOC(=O)C(O)(c1ccccc1)C1CCCCC1` (stereo unspecified), the Potency entry in test [1] and in test [3] was “inactive” throughout.

Take `Nc1ncn([C@H]2C[C@H](O)[C@@H](CO)O2)c(=O)n1`: the Potency entry in test [1] and in test [3] was “inactive” in each case.

In the case of `Oc1ccc(Cl)c2cccnc12`, the Potency entry in test [2] and in test [3] was “inactive” each time.

As to `CCN(CC)C(C)CN1c2ccccc2Sc2ccccc21` (stereo unspecified), the Potency result in test [1] and in test [3] was “inactive” in each case.

Take `C[n+]1c2cc(N)ccc2cc2ccc(N)cc21` (tested in a mixture with another compound): the Potency in test [2] is 7.94 µM (active).

Regarding `CNCCCC12CCC(c3ccccc31)c1ccccc12`, the Potency entry in test [1], in test [3] and in test [4] was “inactive” in each case.

`CC(=O)S[C@@H]1CC2=CC(=O)CC[C@]2(C)[C@H]2CC[C@@]3(C)[C@@H](CC[C@@]34CCC(=O)O4)[C@H]12`: the Potency entry in test [2] and in test [3] was “inactive” each time.

On to `COc1cc(C)nc(-n2nc(C)cc2OC)n1`, for which the Potency entry in test [1] and in test [3] was “inactive” each time.

`CNCCCCOc1ccccc1Cc1ccccc1`: the Potency result in test [3] and in test [4] was “inactive” each time.

As for `CN(C)c1ccc2nc3ccc(=[N+](C)C)cc-3sc2c1`, the Potency in test [2] was 7.08 µM (active).

Consider `NCCCC[C@H](N[C@@H](CCc1ccccc1)C(=O)O)C(=O)N1CCC[C@H]1C(=O)O`, for which the Potency result in test [1], in test [2] and in test [3] was “inactive” each time.

On to `C#CCC(Cc1cnc2nc(N)nc(N)c2n1)c1ccc(C(=O)N[C@@H](CCC(=O)O)C(=O)O)cc1` (stereo partly specified), for which the Potency entry in test [2] was “inactive”.

On to `CC(=O)[C@H]1CC[C@H]2[C@@H]3C=CC4=CC(=O)CC[C@@]4(C)[C@@H]3CC[C@]12C`, for which the Potency result in test [1] and in test [3] was “inactive” throughout.

Regarding `COc1cc(C)c(Cc2cnc(N)nc2N)cc1OC`, the Potency entry in test [1] and in test [3] was “inactive” in each case.

On to `NCCCNCCSP(=O)(O)O`, for which the outcome in test [1] and in test [2] was “inactive [at 11.4 µM]” in each case. In test [3], the activity change, negative = cytotoxicity is 2.55% [at 11.4 µM].

In the case of `CC(C)(C)CC(C)(C)c1ccc(OCCOCC[N+](C)(C)Cc2ccccc2)cc1`, the Potency entry in test [1] and in test [3] was “inactive” in each case.

For `CCOC(=O)C1=C(COCCN)NC(C)=C(C(=O)OC)C1c1ccccc1Cl` (stereo unspecified), the Potency entry in test [1], in test [2], in test [3] and in test [4] was “inactive” throughout.

Turning to `Cc1ccc(Nc2nccc(N(C)c3ccc4c(C)n(C)nc4c3)n2)cc1S(N)(=O)=O`, the Potency entry in test [1] and in test [3] was “inactive” throughout.

With `Cc1cc(C(C#N)c2ccc(Cl)cc2)c(Cl)cc1NC(=O)c1cc(I)cc(I)c1O` (stereo unspecified), the Potency in test [2] is 20 µM (active).

On to `CC(=O)O[C@]1(C(C)=O)CC[C@H]2[C@@H]3C[C@H](C)C4=CC(=O)CC[C@]4(C)[C@H]3CC[C@@]21C`, for which the Potency result in test [1] and in test [3] was “inactive” throughout.

Regarding `CN1CCN(CCC=C2c3ccccc3Sc3ccc(S(=O)(=O)N(C)C)cc32)CC1`, the Potency result in test [2] is “inactive”. In test [4], the Potency is 11.2 µM (active).

With `OCCN1CCN(CC/C=C2/c3ccccc3Sc3ccc(C(F)(F)F)cc32)CC1`, the Potency result in test [3] was “inactive”.

Take `NC(N)=NS(=O)(=O)c1ccc(N)cc1`: the Potency result in test [1] and in test [3] was “inactive” in each case.

With `CCOc1ccc2nc3cc(N)ccc3c(N)c2c1`, the Potency result in test [1] and in test [3] was “inactive” each time.

Take `CN(c1nccc(=O)[nH]1)C1CCN(c2nc3ccccc3n2Cc2ccc(F)cc2)CC1`: the Potency entry in test [1] and in test [3] was “inactive” throughout.

With `CC(=O)N1CCN(c2ccc(OC[C@H]3CO[C@](Cn4ccnc4)(c4ccc(Cl)cc4Cl)O3)cc2)CC1`, the Potency in test [2] was 7.94 µM (active).

Turning to `CC(=O)OCC(=O)[C@H]1CC[C@H]2[C@@H]3CCC4=CC(=O)CC[C@]4(C)[C@H]3CC[C@]12C`, the Potency entry in test [1] and in test [3] was “inactive” in each case.

Turning to `CN(C)CCOc1ccc(/C(=C(/CCCl)c2ccccc2)c2ccccc2)cc1`, the Potency entry in test [1] and in test [3] was “inactive” in each case.
